Only some compounds are listed: those with a hit (about 1.1% of all), similar ones and a draw of the others.
AI-2 QS modul: Vibrio harveyi AI-2 quorum sensing modulation; actives 0.4% (n = 300,000); Vibrio harveyi JMH597 AI-2 luminescence/OD600 ratio, 9 h; active compounds read low; strain lacks LuxN and CqsS sensors; 0 = neutral-control median; activity change, % at 7.5 µM; in the data active means activity change below about -75%, passing the limit was not always enough; inconclusive means no clear call, values can overlap the other calls;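 further: luminescence divided by OD600 gain over 9 h not by final OD600 alone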
DSG3 Ab inh: blocks pemphigus antibody binding to human desmoglein-3 | P32926 | DSG3-coupled beads, scFv-anti-DSG3-GFP binding, flow cytometry; active compounds read low | binding (percent of control), % at 10 µM | actives 0.48% (n = 310,000) | AID 588358;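 active means binding more than 3 SD below its plate's average and above zero; inconclusive means below that plate limit but binding exactly zero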;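 further: hits lower antibody fragment binding to DSG3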
Target sequence (P32926 whole entry, looked up, the tested form may be a part): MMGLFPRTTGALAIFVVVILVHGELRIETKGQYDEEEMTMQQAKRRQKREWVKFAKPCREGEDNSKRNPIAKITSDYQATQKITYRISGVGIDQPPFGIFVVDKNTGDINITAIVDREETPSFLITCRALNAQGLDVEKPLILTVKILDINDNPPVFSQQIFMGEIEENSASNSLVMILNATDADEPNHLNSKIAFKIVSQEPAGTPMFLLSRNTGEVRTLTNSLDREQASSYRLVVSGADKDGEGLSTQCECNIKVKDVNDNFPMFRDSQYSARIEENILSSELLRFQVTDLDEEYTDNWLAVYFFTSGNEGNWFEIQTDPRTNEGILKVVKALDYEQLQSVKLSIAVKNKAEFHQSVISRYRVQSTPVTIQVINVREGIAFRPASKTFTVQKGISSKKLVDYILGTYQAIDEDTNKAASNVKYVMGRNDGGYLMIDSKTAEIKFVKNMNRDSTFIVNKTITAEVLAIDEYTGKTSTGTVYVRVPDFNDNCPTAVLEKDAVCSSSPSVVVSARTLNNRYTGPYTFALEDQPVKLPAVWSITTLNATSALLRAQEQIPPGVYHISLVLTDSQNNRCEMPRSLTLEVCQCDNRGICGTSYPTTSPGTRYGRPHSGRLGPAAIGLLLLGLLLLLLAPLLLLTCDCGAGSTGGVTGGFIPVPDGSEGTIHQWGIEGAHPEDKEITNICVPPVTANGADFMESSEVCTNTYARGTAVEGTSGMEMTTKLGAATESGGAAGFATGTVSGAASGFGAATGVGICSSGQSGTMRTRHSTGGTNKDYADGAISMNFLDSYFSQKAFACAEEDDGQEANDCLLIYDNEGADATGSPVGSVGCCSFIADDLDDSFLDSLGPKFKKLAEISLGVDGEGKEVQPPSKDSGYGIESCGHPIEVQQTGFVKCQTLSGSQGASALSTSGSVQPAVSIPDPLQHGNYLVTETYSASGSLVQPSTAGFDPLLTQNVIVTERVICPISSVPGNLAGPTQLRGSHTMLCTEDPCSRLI
NTR1 agonist: NTR1 (human) agonism | AID 493036 | activation, % at 20 µM | P30989 | NTR1-U2OS beta-arrestin-GFP spot imaging, agonist mode | actives 0.17% (n = 330,000);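 active means activation at or above 40% of the spot to cytoplasm intensity ratio, with at least 20 cells analyzed; inconclusive means wells under 20 cells, flagged as cytotoxic or low count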
VLA-4 inh: inhibition in a human VLA-4 binding assay; P13612; VLA-4 expressing cells, ligand binding flow cytometry; inhibition, % (about 7 µM as worked out from the volumes in the protocol); actives 0.2% (n = 330,000); AID 2557; in the data active means inhibition above about 50%
VLA-4 mod pick: confirmation of allosteric modulators of human VLA-4 integrin; shares compounds with VLA-4 inh; U937 cells, HUTS-21 LIBS mAb binding, flow cytometry; LDV ligand present at threefold Kd; inhibition, % at 6.7 µM; actives 2% (n = 1,300); in the data active means inhibition above about 40%
Large screens that a line does not name were inactive (follow-up assays come after a bar, where shown); ! = not confirmed by another sample.

COc1ccc2[nH]c(=O)c(-c3noc(-c4ccccc4)n3)cc2c1	VLA-4 inh 96 | VLA-4 mod pick inactive
Cc1cccc(C)c1OCC(=O)Nc1ncn[nH]1	VLA-4 inh 52.3 | VLA-4 mod pick inactive
COc1cccc(-n2c(Cc3cc(=O)[nH]c(=O)[nH]3)nnc2SCC(=O)NC2CCCCC2)c1	none (no result: AI-2 QS modul)
CC(C)C(NC(=O)c1ccccc1)c1nnc(SCC(=O)Nc2nccs2)n1C (stereo unspecified)	VLA-4 inh 58 | VLA-4 mod pick inactive
CCN(Cc1ccccc1)S(=O)(=O)c1c(C)[nH]c(C)c1C(=O)N1CCCCC1	none
CNc1cc(C)nc(-n2nc(C)cc2C)n1	none (no result: DSG3 Ab inh)
Cc1ccc(NC(=O)Nc2cccnc2)cc1Cl	none (no result: NTR1 agonist)
CC(=O)c1ccc(NS(=O)(=O)c2ccc(N)cc2)cc1	none | VLA-4 mod pick inactive
COc1ccc(C)cc1NC(=O)c1cc(S(=O)(=O)N2CCCCC2)ccc1N1CCOCC1	none (no result: AI-2 QS modul) | VLA-4 mod pick inactive
COc1ccc2nc(NC(=O)CSc3nc(C)cc(=O)[nH]3)sc2c1	none
Cc1nn(C)c(C)c1CNC(=O)Nc1ccc2c(c1)OCO2	VLA-4 inh 124.7 (no result: DSG3 Ab inh) | VLA-4 mod pick inactive
NS(=O)(=O)c1ccc(CCNC(=O)COC(=O)c2ccc([N+](=O)[O-])o2)cc1	none (no result: AI-2 QS modul, DSG3 Ab inh)
Cc1ccc2oc(-c3ccccc3)nc2c1	VLA-4 inh 94.2 | VLA-4 mod pick inactive
COC(=O)c1cc(-c2ccc(C)o2)nc2ccccc12	none (no result: DSG3 Ab inh) | VLA-4 mod pick inactive
O=C(c1ccco1)N1CCN(C(=O)c2cc(-c3ccccn3)nc3ccccc23)CC1	none | VLA-4 mod pick inactive
COc1ccc(NC(=O)c2nnn(CC(=O)Nc3ccc4c(c3)OCO4)c2N)c(OC)c1	none
CC(C)C(NS(=O)(=O)c1ccc2c(c1)oc(=O)n2C)C(=O)N1CCN(c2ccccc2F)CC1 (stereo unspecified)	VLA-4 inh 53 (no result: AI-2 QS modul) | VLA-4 mod pick inactive
CCc1ccccc1NC(=O)C1NC(=O)CC1c1ccccc1 (stereo unspecified)	VLA-4 inh 56 | VLA-4 mod pick inactive
COc1ccc(NC(=O)CCn2cccc2)c(OC)c1	VLA-4 inh 58 | VLA-4 mod pick inactive
COc1ccc(NC(=O)CSc2nnnn2-c2ccccc2OC)c(OC)c1	none
O=C(COc1ccccc1)NCc1nnc2c3ccccc3c(-c3ccccc3)nn12	VLA-4 inh 56 | VLA-4 mod pick inactive
O=C(Nc1ccc(C2=NCCN2)cc1)c1ccc(Cl)c(C(=O)Nc2ccc(C3=NCCN3)cc2)c1	none (no result: DSG3 Ab inh) | VLA-4 mod pick inactive
O=C(/C=C/c1ccccc1)C1=C(O)C(=O)N(CCO)C1c1cccc([N+](=O)[O-])c1 (stereo unspecified)	none
CC(=O)c1c(C)[nH]c(C(=O)OCc2ccccc2F)c1C	none
CCOC(=O)c1[nH]c(C)c(C(=O)OCC(=O)N2CCCCC2C)c1C (stereo unspecified)	VLA-4 inh 61 | VLA-4 mod pick inactive
CCOC(=O)N1CCC2(CC1)CC(=O)c1cc(O)ccc1O2	VLA-4 inh 109.4 | VLA-4 mod pick inactive
CCN(CC(=O)NCc1ccc(Cl)cc1)S(=O)(=O)c1ccc(F)cc1	none | VLA-4 mod pick inactive
COc1cccc(-n2nnc3c(=O)n(CC(=O)OCc4ccccc4)cnc32)c1	none
c1ccc(C(CN2CCCCC2)Oc2ccccn2)cc1 (stereo unspecified)	none (no result: AI-2 QS modul, NTR1 agonist, VLA-4 inh)
O=C1OCC(O)=C1Cc1ccccc1	none (no result: AI-2 QS modul, NTR1 agonist, VLA-4 inh)
CC(C)CN(C(=O)C1CCCO1)c1c(N)n(CC(C)C)c(=O)[nH]c1=O (stereo unspecified)	none (no result: AI-2 QS modul, VLA-4 inh)
COCCSc1ccccc1C(=O)N1CCN(c2ccccc2)CC1	none
CC12CCC3c4ccc(O)cc4CCC3C1CCC2=O (stereo unspecified)	VLA-4 inh 54.5 (no result: AI-2 QS modul) | VLA-4 mod pick inactive
CCOC(=O)c1cccc(NC(=O)CN(c2ccc(C)cc2)S(=O)(=O)c2c(C)n[nH]c2C)c1	VLA-4 inh 57.1 | VLA-4 mod pick inactive
CCc1ccc([C@@H]2C[C@H]3[C@@H](CN2S(=O)(=O)c2ccc(C)cc2)C(=O)C[C@@H](c2ccccc2)N3S(=O)(=O)c2ccc(C)cc2)cc1	none (no result: AI-2 QS modul, NTR1 agonist, VLA-4 inh)
COc1ccc(-c2nnc3ccc(SC(C(C)=O)C(C)=O)nn23)cc1OC	none
O=C(/C=C/c1ccc(O)c(O)c1)O[C@@H]1C[C@](O)(C(=O)O)C[C@@H](O)[C@H]1O	VLA-4 inh 55! | VLA-4 mod pick inactive
CN(C(=O)c1ccc(NC(=O)Cc2cccc(NC(=O)C3CCCN(C(=O)C4CCCC4)C3)c2)cc1)C1CCCC1 (stereo unspecified)	none (no result: AI-2 QS modul)
O=C1CC(N2CCCCCC2)C(=O)N1c1ccc(F)cc1 (stereo unspecified)	none
COc1cc(/C=C/C(=O)OCC(=O)Nc2c(C)n(C)n(-c3ccccc3)c2=O)cc(OC)c1OC	none (no result: AI-2 QS modul)
CN(C)S(=O)(=O)c1ccc(N2CCCC2)c(C(=O)Nc2ccccc2N2CCOCC2)c1	none (no result: AI-2 QS modul, NTR1 agonist, VLA-4 inh)
COc1ccc(N(CC(=O)Nc2cccc(C)c2)S(=O)(=O)c2c(C)n[nH]c2C)cc1	none (no result: DSG3 Ab inh)
Cc1cc(C)n(-c2nc(C)nc(N)n2)n1	none | VLA-4 mod pick inactive
COc1cc(NC(=O)c2cc(S(=O)(=O)N3CCCCC3)ccc2N2CCOCC2)cc(OC)c1	none | VLA-4 mod pick inactive
O=C(N/N=C\c1cccnc1)c1cc(-c2ccc(Cl)s2)[nH]n1	VLA-4 inh 55.1 | VLA-4 mod pick inactive
COc1ccccc1-c1sc2cc3c(cc2c1-c1ccc(OCCN2CCCCC2)cc1)OCO3	none (no result: AI-2 QS modul) | VLA-4 mod pick inactive
COc1cccc2[nH]c3c(=O)n(CCCN4CCOCC4)cnc3c12	none | VLA-4 mod pick inactive
COc1cc(CCCN2C(=O)C(=O)NC[C@@H]2c2ccccc2)cc(OC)c1OC	VLA-4 inh 52.3 | VLA-4 mod pick inactive
N#Cc1c2c(c(-n3cnc4ccccc43)n3c1nc1ccccc13)CCC2	VLA-4 inh 94 | VLA-4 mod pick inactive
CCC(Sc1ccc2nnc(-c3ccc(OC)c(OC)c3)n2n1)C(=O)O (stereo unspecified)	none | VLA-4 mod pick inactive
COc1ccc(C(=O)OC(C)C(=O)NC(C)CCc2ccccc2)cc1OC (stereo unspecified)	none | VLA-4 mod pick inactive
CCCc1cc(=O)[nH]c(SCC(=O)Nc2nc3ccc(OCC)cc3s2)n1	VLA-4 inh 51 | VLA-4 mod pick inactive
CCC(=O)Nc1ccc(C(=O)NNC(=O)C2CCCCC2)cc1	none
COc1ccc2[nH]c(=O)c(-c3nnn(-c4ccccc4)n3)cc2c1	none (no result: VLA-4 inh)
O=C(c1ccccc1)N1CCN(C(=O)c2ccc([N+](=O)[O-])cc2)CC1	none | VLA-4 mod pick inactive
CO/N=C/C(=N\Nc1ccc(OC)cc1)C(=O)c1ccc(OC)cc1	VLA-4 inh 91 | VLA-4 mod pick inactive
COc1ccc(S(=O)(=O)CCC(=O)Nc2c(C)n(C)n(-c3ccccc3)c2=O)cc1	none (no result: AI-2 QS modul) | VLA-4 mod pick inactive
O=C(CN1CCCCC1)N1N=C(c2cccs2)CC1c1cccs1 (stereo unspecified)	none | VLA-4 mod pick inactive
Cc1cc(C)n(CC(O)CN2C(=O)NC(C)(C)C2=O)n1 (stereo unspecified)	VLA-4 inh 54 | VLA-4 mod pick inactive
CCOCc1c(C(=O)N2CCN(CC(=O)Nc3ccc(F)cc3)CC2)oc2ccccc12	DSG3 Ab inh inconclusive (no result: AI-2 QS modul, VLA-4 inh)
CNC(=O)CSc1nc2c([nH]c3ccccc32)c(=O)n1CCOC	VLA-4 inh 58.0 | VLA-4 mod pick inactive

Assay outcomes: PubChem BioAssay, several laboratories
